Measurements taken from PubChem BioAssay (NCI).
The panel holds about 79,000 compounds, 15% with a hit somewhere; the sample as a whole holds those more often. Activity calls are given as the source filed them. Rule as the data show it: active = growth inhibition above about 70%; inactive = the rest.

Legend:
[1] = NCI Yeast Anticancer Drug Screen. Data for the rad52 strain (AID 147);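 also: 0% = growth of vehicle-treated control cultures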; conditions: S. cerevisiae rad52 mutant growth inhibition, active compounds read high
How it was run: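 Screen used a yeast mutant impaired in DNA repair. After compound exposure, growth was measured. Values reflect inhibition compared with vehicle-treated cells.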

[2] = NCI Yeast Anticancer Drug Screen. Data for the wt1 strain (AID 149);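 also: 0% = growth of vehicle-treated wt1 cultures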; conditions: S. cerevisiae wt1 strain (SPY 50644) growth inhibition, active compounds read high
How it was run: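 Each compound is tested on wt1 yeast and the loss of growth versus vehicle gives the inhibition value.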

[3] = NCI Yeast Anticancer Drug Screen. Data for the rad50EPP+ strain (AID 151);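 also: 0% = growth of vehicle-treated control cultures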; conditions: S. cerevisiae rad50 mutant strain, active compounds read high
How it was run: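 Exposing the rad50EPP+ strain to each compound, growth was compared with vehicle-only cultures to give inhibition.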

[4] = NCI Yeast Anticancer Drug Screen. Data for the mgt1 strain (AID 153); conditions: S. cerevisiae mgt1 mutant growth inhibition, active compounds read high
How it was run: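 Genetically defined yeast (mgt1) treated with compound; inhibition of growth expressed against vehicle-treated controls.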

[5] = NCI Yeast Anticancer Drug Screen. Data for the rad50 strain (AID 155);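 also: 0% = growth of vehicle-only cultures of the same strain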; conditions: S. cerevisiae rad50 strain growth inhibition, active compounds read high
How it was run: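 Vehicle-treated cultures provide the reference for the growth inhibition reported for compound-exposed, repair-deficient yeast.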

[6] = NCI Yeast Anticancer Drug Screen. Data for the mec2-1 strain (AID 157); conditions: S. cerevisiae mec2-1 strain, active compounds read high
How it was run: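 Readout is yeast growth inhibition, normalised to vehicle-treated controls, in the mec2-1 strain exposed to compound.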

[7] = NCI Yeast Anticancer Drug Screen. Data for the rad14 strain (AID 159);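 also: 0% = growth of vehicle-treated control cultures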; conditions: S. cerevisiae rad14 strain growth inhibition, active compounds read high
How it was run: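 Inhibition of growth is reported for a repair-deficient yeast mutant following compound treatment, calculated relative to cultures that received vehicle.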

[8] = NCI Yeast Anticancer Drug Screen. Data for the sgs1 mgt1 strain (AID 161);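 also: 0% = growth of cultures given vehicle only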; conditions: S. cerevisiae sgs1 mgt1 strain, active compounds read high
How it was run: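 Percent growth inhibition was derived by comparing compound-exposed mutant yeast with vehicle-exposed cultures. The strain carries alterations in DNA damage repair.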

[9] = NCI Yeast Anticancer Drug Screen. Data for the CLN2oe strain (AID 163);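 also: 0% = growth of vehicle-only control cultures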; conditions: S. cerevisiae CLN2oe strain, active compounds read high
How it was run: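 Values reflect how much compound exposure reduced yeast growth, referenced to vehicle-exposed cells. Assay organism is a strain with a defined genetic change affecting cell-cycle control.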

[10] = NCI Yeast Anticancer Drug Screen. Data for the cln2 rad14 strain (AID 165);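 also: 0% = growth equal to vehicle treated cultures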; conditions: S. cerevisiae cln2 rad14 strain, active compounds read high
How it was run: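 Relative to vehicle controls, growth inhibition of compound-treated cln2 rad14 yeast was recorded.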

[11] = NCI Yeast Anticancer Drug Screen. Data for the bub3 strain (AID 167); conditions: S. cerevisiae bub3 mutant strain, active compounds read high
How it was run: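 Mutant yeast screening strain plus compound; vehicle-treated cultures serve as the 0% inhibition reference.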

[12] = NCI Yeast Anticancer Drug Screen. Data for the wt2 strain (AID 169); conditions: S. cerevisiae wt2 strain growth inhibition, active compounds read high
How it was run: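 Values express reduction in yeast growth under compound treatment, referenced to vehicle-treated cells.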

[13] = NCI Yeast Anticancer Drug Screen. Data for the mlh1 strain (AID 171);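 also: 0% = growth of vehicle-treated control cultures of the same strain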; conditions: S. cerevisiae mlh1 strain growth inhibition, active compounds read high
How it was run: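 Steps: expose the defined-mutant yeast strain to compound; expose a parallel culture to vehicle; measure growth; express compound effect as inhibition relative to the vehicle culture.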

[14] = NCI Yeast Anticancer Drug Screen. Data for the sgs1 strain (AID 173);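 also: 0% = growth of vehicle-only control cultures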; conditions: S. cerevisiae sgs1 mutant, active compounds read high
How it was run: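 Treat defined-mutant yeast with compound; measure growth; calculate inhibition relative to vehicle-treated cells.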

[15] = NCI Yeast Anticancer Drug Screen. Data for the mlh1 rad18 strain (AID 175); conditions: S. cerevisiae mlh1 rad18 strain growth inhibition, active compounds read high
How it was run: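 Test agents were incubated with a yeast strain of defined genotype (DNA damage repair defect). Inhibition of growth was derived by comparison with vehicle-exposed cultures.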

[16] = NCI Yeast Anticancer Drug Screen. Data for the rad18 strain (AID 177); conditions: S. cerevisiae rad18 mutant growth inhibition, active compounds read high
How it was run: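 A genetically defined yeast mutant impaired in DNA damage repair was treated with test compounds, then its growth was measured against cultures receiving vehicle alone.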

[17] = at 5.0 µM (retest, dose inferred, filed as 0.5)
[18] = at 50.0 µM (retest, dose inferred, filed as 5.0)

Measured: growth inhibition

CCOc1ccc2nc3ccccc3c(N)c2c1
active: [1]; at 33.0 µM 91% | [1]; at 100.0 µM 97% | [2]; at 33.0 µM 83% | [2]; at 100.0 µM 94% | [3]; at 100.0 µM 90% | [4]; at 33.0 µM 83% | [4]; at 100.0 µM 94% | [5]; at 33.0 µM 89% | [5]; [18] 81% | [5]; at 50.0 µM 91.2% | [5]; at 100.0 µM 97% | [6]; at 33.0 µM 80% | [6]; [18] 82% | [6]; at 50.0 µM 83.7% | [6]; at 100.0 µM 97% | [7]; at 33.0 µM 87% | [7]; at 100.0 µM 92% | [8]; [18] 86% | [8]; at 50.0 µM 81.2% | [9]; at 100.0 µM 92% | [10]; [18] 84% | [10]; at 50.0 µM 86.2% | [11]; at 33.0 µM 78% | [11]; [18] 84% | [11]; at 50.0 µM 87.1% | [11]; at 100.0 µM 90% | [12]; at 33.0 µM 89% | [12]; at 100.0 µM 98% | [13]; at 33.0 µM 90% | [13]; at 100.0 µM 98% | [14]; at 33.0 µM 88% | [14]; at 100.0 µM 97% | [15]; [18] 82% | [15]; at 50.0 µM 89.5%
inactive: [1]; at 1.2 µM 13% | [1]; at 3.7 µM 22% | [1]; at 11.0 µM 60% | [2]; at 1.2 µM 7% | [2]; at 3.7 µM 13% | [2]; at 11.0 µM 37% | [3]; at 1.2 µM 2% | [3]; at 3.7 µM 4% | [3]; at 11.0 µM 21% | [3]; at 33.0 µM 59% | [4]; at 1.2 µM 0% | [4]; at 3.7 µM 9% | [4]; at 11.0 µM 35% | [5]; at 1.2 µM 7% | [5]; at 3.7 µM 21% | [5]; [17] 0% | [5]; at 11.0 µM 50% | [6]; at 1.2 µM 5% | [6]; at 3.7 µM 4% | [6]; [17] 21% | [6]; at 11.0 µM 19% | [7]; at 1.2 µM 4% | [7]; at 3.7 µM 23% | [7]; at 11.0 µM 50% | [8]; [17] 32% | [9]; at 1.2 µM 7% | [9]; at 3.7 µM 16% | [9]; at 11.0 µM 33% | [9]; at 33.0 µM 68% | [10]; [17] 46% | [11]; at 1.2 µM -20% | [11]; at 3.7 µM -2% | [11]; [17] 14% | [11]; at 11.0 µM 16% | [12]; at 1.2 µM 7% | [12]; at 3.7 µM 18% | [12]; at 11.0 µM 49% | [13]; at 1.2 µM 7% | [13]; at 3.7 µM 8% | [13]; at 11.0 µM 47% | [14]; at 1.2 µM 10% | [14]; at 3.7 µM 24% | [14]; at 11.0 µM 51% | [15]; [17] 10%

CC1(C)C(O)OC(O)C1(C)C (stereo unspecified)
active: [16]; at 100.0 µM 77%
inactive: [1]; at 1.2 µM 0% | [1]; at 3.7 µM 0% | [1]; at 11.0 µM 2% | [1]; at 33.0 µM 7% | [1]; at 100.0 µM 30% | [2]; at 1.2 µM 0% | [2]; at 3.7 µM 0% | [2]; at 11.0 µM 4% | [2]; at 33.0 µM 2% | [2]; at 100.0 µM 8% | [3]; at 1.2 µM 0% | [3]; at 3.7 µM -1% | [3]; at 11.0 µM 2% | [3]; at 33.0 µM 1% | [3]; at 100.0 µM 12% | [4]; at 1.2 µM -1% | [4]; at 3.7 µM -1% | [4]; at 11.0 µM 2% | [4]; at 33.0 µM 16% | [4]; at 100.0 µM 10% | [5]; at 1.2 µM -1% | [5]; at 3.7 µM -2% | [5]; [17] 15% | [5]; at 11.0 µM 0% | [5]; at 33.0 µM 5% | [5]; [18] 8% | [5]; at 50.0 µM 69% | [5]; at 100.0 µM 25% | [6]; at 1.2 µM 0% | [6]; at 3.7 µM 2% | [6]; [17] 1% | [6]; at 11.0 µM 2% | [6]; at 33.0 µM 6% | [6]; [18] -10% | [6]; at 50.0 µM 29.4% | [6]; at 100.0 µM 23% | [7]; at 1.2 µM -2% | [7]; at 3.7 µM -2% | [7]; at 11.0 µM 0% | [7]; at 33.0 µM 3% | [7]; at 100.0 µM 22% | [8]; [17] -9% | [8]; [18] 14% | [8]; at 50.0 µM 58.5% | [9]; at 1.2 µM -10% | [9]; at 3.7 µM -3% | [9]; at 11.0 µM 0% | [9]; at 33.0 µM -5% | [9]; at 100.0 µM 3% | [10]; [17] 32% | [10]; [18] 7% | [10]; at 50.0 µM 24.4% | [11]; at 1.2 µM -7% | [11]; at 3.7 µM -7% | [11]; [17] -8% | [11]; at 11.0 µM -6% | [11]; at 33.0 µM -8% | [11]; [18] -13% | [11]; at 50.0 µM 37.4% | [11]; at 100.0 µM -6% | [12]; at 1.2 µM -1% | [12]; at 3.7 µM 1% | [12]; at 11.0 µM 5% | [12]; at 33.0 µM 5% | [12]; at 100.0 µM 10% | [13]; at 1.2 µM 0% | [13]; at 3.7 µM -1% | [13]; at 11.0 µM 4% | [13]; at 33.0 µM 6% | [13]; at 100.0 µM 18% | [14]; at 1.2 µM 1% | [14]; at 3.7 µM 5% | [14]; at 11.0 µM 11% | [14]; at 33.0 µM 25% | [14]; at 100.0 µM 63% | [15]; [17] 3% | [15]; [18] 56% | [15]; at 50.0 µM 60.8% | [16]; at 1.2 µM -1% | [16]; at 3.7 µM 2% | [16]; at 11.0 µM 13% | [16]; at 33.0 µM 31%
